# Experimental data from publication PMC11062922 (Nature Chemical Biology, 2023).
# Like-named read-outs stand apart in the source and are kept apart here.
# Tests used:
# Design in all cases: species or system human, MV4-11 + K-562 + COLO205 + SK-N-BE2 + OVCAR-8
# AURKA = conditions: read-out: apparent Kd, n = 1
# CAMKK2 = conditions: read-out: apparent Kd, n = 1
# EPHA4 = conditions: read-out: apparent Kd, n = 1
# EPHA5 = conditions: read-out: apparent Kd, n = 1
# MARK3 = conditions: read-out: apparent Kd, n = 1
# PRKACB = conditions: read-out: apparent Kd, n = 1
# CSNK1D = conditions: read-out: apparent Kd, n = 1
# ATM = conditions: read-out: apparent Kd; compound concentrations:100 nM and 1000 nM (sheet 'Samples'); n = 1
# BCR = conditions: read-out: apparent Kd, n = 1
# CHEK1 = conditions: read-out: apparent Kd, n = 1
# EPHB2 = conditions: read-out: apparent Kd, n = 1
# EPHB4 = conditions: read-out: apparent Kd, n = 1
# PIP4K2C = conditions: read-out: apparent Kd; compound concentrations:100 nM and 1000 nM (sheet 'Samples'); n = 1
# PRKAG2 = conditions: read-out: apparent Kd, n = 1
# RPS6KA4 = conditions: read-out: apparent Kd; compound concentrations:100 nM and 1000 nM (sheet 'Samples'); n = 1
# TNK1 = conditions: read-out: apparent Kd, n = 1
# MAPK9 = conditions: read-out: apparent Kd; compound concentrations: 100 nM and 1000 nM (sheet 'Samples'), CATDS: 3.1045225372311899E-2; n = 1
# PRKACA = conditions: read-out: apparent Kd; compound concentrations: 100 nM and 1000 nM (sheet 'Samples'), CATDS: 8.0141425433071494E-3; n = 1
# [1] = compound concentrations:100 nM and 1000 nM (sheet 'Samples')
smiles,measurement,setting,value
CN(c1ccc(NC(=O)N2CCN(CCCN3CCOCC3)CC2)cc1)c1ccnc(Nc2ccc(CS(C)(=O)=O)cc2)n1.Cl [GW830899A],potency estimated from few doses,"AURKA; compound concentrations: 100 nM and 1000 nM (sheet 'Samples'), CATDS: 2.4317426688995499E-2",955 nM
same,potency estimated from few doses,"CAMKK2; compound concentrations: 100 nM and 1000 nM (sheet 'Samples'), CATDS: 1.7762622720353199E-2",2190 nM
same,potency estimated from few doses,"EPHA4; compound concentrations: 100 nM and 1000 nM (sheet 'Samples'), CATDS: 2.15154621578117E-2",1270 nM
same,potency estimated from few doses,"EPHA5; compound concentrations: 100 nM and 1000 nM (sheet 'Samples'), CATDS: 2.2767251891404602E-2",1110 nM
same,potency estimated from few doses,"MARK3; compound concentrations: 100 nM and 1000 nM (sheet 'Samples'), CATDS: 1.9647586530532599E-2",1610 nM
same,potency estimated from few doses,"PRKACB; compound concentrations: 100 nM and 1000 nM (sheet 'Samples'), CATDS: 1.9426092751651199E-2",1660 nM
Cl.NCc1ccc(-c2nc(-c3ccc(Cl)c(O)c3)c(-c3ccncc3)[nH]2)cc1 [SB-476429-A],potency estimated from few doses,CSNK1D; [1],1290 nM
Cc1cccc2c(-c3ccncn3)c(-c3ccc(F)cc3)nn12 [GW515532X],potency estimated from few doses,"CSNK1D; compound concentrations: 100 nM and 1000 nM (sheet 'Samples'), CATDS: 0.213897093745788",1920 nM
O=C1NC(=O)C(N2CCc3ccccc32)=C1c1ccccc1Cl [SB-373598],potency estimated from few doses,ATM,39.1 nM
same,potency estimated from few doses,AURKA; [1],295 nM
same,potency estimated from few doses,BCR; [1],243 nM
same,potency estimated from few doses,CAMKK2; [1],588 nM
same,potency estimated from few doses,CHEK1; [1],999 nM
same,potency estimated from few doses,EPHA4; [1],387 nM
same,potency estimated from few doses,EPHA5; [1],276 nM
same,potency estimated from few doses,EPHB2; [1],110 nM
same,potency estimated from few doses,EPHB4; [1],129 nM
same,potency estimated from few doses,MARK3; [1],1280 nM
same,potency estimated from few doses,PIP4K2C,1020 nM
same,potency estimated from few doses,PRKACB; [1],1480 nM
same,potency estimated from few doses,PRKAG2; [1],1390 nM
same,potency estimated from few doses,RPS6KA4,1220 nM
same,potency estimated from few doses,TNK1; [1],31.3 nM
Cc1ccc(Nc2ccnc(Nc3ccc4c(c3)CS(=O)(=O)C4)n2)cc1O.Cl [GW579362A],potency estimated from few doses,"AURKA; compound concentrations: 100 nM and 1000 nM (sheet 'Samples'), CATDS: 4.77260985286359E-2",393 nM
same,potency estimated from few doses,"BCR; compound concentrations: 100 nM and 1000 nM (sheet 'Samples'), CATDS: 4.5785194143174703E-2",428 nM
Cc1cccc(-c2nc(Nc3ccncc3)c3sccc3n2)n1 [GW869641X],potency estimated from few doses,CSNK1D; [1],185 nM
Cl.Cl.NCC(C(=O)Nc1cc(Br)c(-c2ccnc3[nH]ccc23)s1)c1ccccc1.NCC(C(=O)Nc1cc(Br)c(-c2ccnc3[nH]ccc23)s1)c1ccccc1 (centres unmarked) [GSK1269851A],potency estimated from few doses,ATM,275 nM
same,potency estimated from few doses,AURKA; [1],768 nM
same,potency estimated from few doses,BCR; [1],90.4 nM
same,potency estimated from few doses,CAMKK2; [1],1310 nM
same,potency estimated from few doses,CHEK1; [1],1700 nM
same,potency estimated from few doses,EPHA4; [1],510 nM
same,potency estimated from few doses,EPHA5; [1],74.9 nM
same,potency estimated from few doses,EPHB2; [1],94.9 nM
same,potency estimated from few doses,EPHB4; [1],54.6 nM
same,potency estimated from few doses,PIP4K2C,1930 nM
same,potency estimated from few doses,PRKACB; [1],1920 nM
same,potency estimated from few doses,PRKAG2; [1],111 nM
same,potency estimated from few doses,TNK1; [1],62.7 nM
CCOC(=O)N1CCC(n2cnc(-c3ccc(F)cc3)c2-c2ccnc(N)n2)CC1 [SB-219952],potency estimated from few doses,"AURKA; compound concentrations: 100 nM and 1000 nM (sheet 'Samples'), CATDS: 9.8512895449749706E-3",901 nM
same,potency estimated from few doses,"CAMKK2; compound concentrations: 100 nM and 1000 nM (sheet 'Samples'), CATDS: 1.08972773288713E-2",701 nM
same,potency estimated from few doses,"CHEK1; compound concentrations: 100 nM and 1000 nM (sheet 'Samples'), CATDS: 8.4863258398705493E-3",1390 nM
same,potency estimated from few doses,"CSNK1D; compound concentrations: 100 nM and 1000 nM (sheet 'Samples'), CATDS: 0.19590664085395099",9.15 nM
same,potency estimated from few doses,"EPHA4; compound concentrations: 100 nM and 1000 nM (sheet 'Samples'), CATDS: 1.2785015902171799E-2",493 nM
same,potency estimated from few doses,"EPHA5; compound concentrations: 100 nM and 1000 nM (sheet 'Samples'), CATDS: 1.42398980321412E-2",397 nM
same,potency estimated from few doses,"EPHB2; compound concentrations: 100 nM and 1000 nM (sheet 'Samples'), CATDS: 1.57002336523176E-2",329 nM
same,potency estimated from few doses,"EPHB4; compound concentrations: 100 nM and 1000 nM (sheet 'Samples'), CATDS: 1.53468623139909E-2",344 nM
same,potency estimated from few doses,MAPK9,107 nM
same,potency estimated from few doses,"MARK3; compound concentrations: 100 nM and 1000 nM (sheet 'Samples'), CATDS: 8.6555083221940901E-3",1300 nM
same,potency estimated from few doses,PRKACA,1690 nM
same,potency estimated from few doses,"PRKACB; compound concentrations: 100 nM and 1000 nM (sheet 'Samples'), CATDS: 7.9637145567790901E-3",1730 nM
same,potency estimated from few doses,"PRKAG2; compound concentrations: 100 nM and 1000 nM (sheet 'Samples'), CATDS: 9.8371603155967009E-3",905 nM
same,potency estimated from few doses,"TNK1; compound concentrations: 100 nM and 1000 nM (sheet 'Samples'), CATDS: 1.30567209660681E-2",472 nM
